In PubChem BioAssay (Tox21) one finds Potency and outcome data, which are given here for eight compounds.

“And” between values parts separate entries of the source, which are not always exact repeats. Identical values can stand only once. Records with an inconclusive call do not appear. Some structures have more than one record in an assay (separate samples or runs), and their calls can disagree. The source made the active and inactive calls. Unless noted, the call rests on the fitted dose curve; in most records, active means well fitted curve in the direction sought with a large enough effect in the repeat runs; inconclusive means weak or mixed curves; inactive means no such curve, though single readings can be large; an effect the other way counts as inactive or inconclusive.

Experiment [1] is described as follows: qHTS assay to identify aromatase inhibitors - cell viability counter screen (AID 743084).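 Further: cells stimulated with testosterone during compound exposure; nearly all actives have a fitted effect of over 55% in size.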 Further: potency means the concentration at half of the fitted maximal effect.
The nature of experiment [2]: qHTS assay to identify small molecule that activate the aryl hydrocarbon receptor (AhR) signaling pathway - cell viability counter screen (AID 743086). Further: nearly all actives have a fitted effect of over 45% in size. Further: potency means the concentration at half of the fitted maximal effect. The procedure, abridged: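 HepG2-AhR-luc (HG2L7.5c1) cells, 4000/well, treated 24 h at 37 C with compound; viability measured as CellTiter-Fluor fluorescence after 30 min in the same wells as the luciferase read.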
A short description of experiment [3]: qHTS assay to identify small molecule antagonists of the peroxisome proliferator-activated receptor gamma (PPARg) signaling pathway - cell viability counter screen (AID 743194). Further: nearly all actives have a fitted effect of over 55% in size. Further: potency means the concentration at half of the fitted maximal effect. The note with it: Potency: co-treated with 50 nM rosiglitazone. The procedure, abridged: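 Cytotoxicity counter screen in PPARg-bla HEK293H cells, same wells as reporter assay. Compounds plus 50 nM rosiglitazone (final) for 17 h at 37 C, then viability read by CellTiter-Glo luminescence.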

Experiment [4] is described as follows: qHTS assay for small molecule agonists of the antioxidant response element (ARE) signaling pathway (AID 743202; active means well fitted activation curve with a large enough effect in the signal ratio in the repeat runs, not every such curve was filed as active; the % refers to the signal ratio). An outline of the steps:
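Agonist mode reporter screen: HepG2 cells with ARE-controlled beta-lactamase are incubated with test compounds for 16 h at 37 C, and beta-lactamase activity is measured as fluorescence of cleaved B/G FRET substrate.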

Experiment [5] is described as follows: qHTS assay for small molecule activators of the heat shock response signaling pathway - cell viability counter screen (AID 743209). Further: nearly all actives have a fitted effect of over 50% in size. Further: potency means the concentration at half of the fitted maximal effect. The procedure, abridged: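 CellSensor HSE-bla HeLa cells, plated overnight at 37 C/5% CO2, were exposed to compounds in DMSO for 5 h at 37 C. Viability was then read in the same wells by CellTiter-Glo luminescence after 30 min at room temperature.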

Experiment [6] is described as follows: qHTS assay to identify small molecule agonists of the peroxisome proliferator-activated receptor delta (PPARd) signaling pathway - cell viability counter screen (AID 743211). Further: nearly all actives have a fitted effect of over 55% in size. Further: potency means the concentration at half of the fitted maximal effect. An outline of the steps: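 Multiplexed format: after the 2 h room-temperature LiveBLAzer B/G FRET step, CellTiter-Glo was added to the same wells. Luminescence after 30 min gave cell viability; compound exposure was 17 h at 37C.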

The target of experiment [7] is Peroxisome proliferator-activated receptor delta (Homo sapiens) (UniProt Q03181). Briefly: qHTS assay to identify small molecule agonists of the peroxisome proliferator-activated receptor delta (PPARd) signaling pathway (AID 743212; calls by dose curve). The procedure, abridged:
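Quantitative high-throughput agonist screen in a HEK293H beta-lactamase reporter line under UAS control. Compounds in DMSO, at 37 C. Fluorescence read after 2 h with FRET substrate at room temperature.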

Experiment [8] can be described thus: qHTS assay to identify small molecule antagonists of the peroxisome proliferator-activated receptor delta (PPARd) signaling pathway - cell viability counter screen (AID 743213). Further: nearly all actives have a fitted effect of over 50% in size. Further: potency means the concentration at half of the fitted maximal effect. The procedure, abridged:
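Luminescence from CellTiter-Glo, added after the bla read and incubated 30 min at room temperature, gives viability of HEK293H PPARd-bla cells exposed to compounds for 17 h at 37 C with 300 nM L165041.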

The target in experiment [9] is Peroxisome proliferator-activated receptor delta (Homo sapiens) (UniProt Q03181). Briefly: qHTS assay to identify small molecule antagonists of the peroxisome proliferator-activated receptor delta (PPARd) signaling pathway (AID 743215; active means well fitted inhibition curve with a large enough effect in the signal ratio in the repeat runs, not every such curve was filed as active; the % refers to the signal ratio;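 further: cells stimulated with agonist L165041 at 300 nM final during compound exposure; series mostly up to about 62 µM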). An outline of the steps:
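PPARd UAS-bla HEK293H cells were pre-incubated 5 h at 37 C, then given test compounds in DMSO plus agonist L165041 (300 nM final). After 17 h at 37 C, beta-lactamase FRET substrate was added; fluorescence read after 2 h at room temperature.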

The nature of experiment [10]: qHTS assay to identify small molecule agonists of the farnesoid-X-receptor (FXR) signaling pathway - cell viability counter screen (AID 743218). Further: nearly all actives have a fitted effect of over 45% in size. Further: potency means the concentration at half of the fitted maximal effect. An outline of the steps: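 FXR-UAS-bla HEK 293T cells, plated 5 h at 37 C, were exposed to compounds for 16 h at 37 C. CellTiter-Glo was then added to the same wells as the bla readout; luminescence read after 30 min at room temperature.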

Experiment [11] is described as follows: qHTS assay to identify small molecule antagonists of the farnesoid-X-receptor (FXR) signaling pathway - cell viability counter screen (AID 743221; active means well fitted cell-killing curve with a large enough effect in the repeat runs, not every such curve was filed as active; further: nearly all actives have a fitted effect of over 50% in size; further: potency means the concentration at half of the fitted maximal effect). An outline of the steps: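 CellTiter-Glo, 30 min RT, luminescence; same wells as the LiveBLAzer FRET read. Cells: FXR-UAS-bla HEK 293T. Treatment: compound with chenodeoxycholic acid 50 uM final, 16 h at 37 C.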

Experiment [12] concerns the target Vitamin D3 receptor (Homo sapiens) (UniProt P11473). Briefly: qHTS assay to identify small molecule agonists of the vitamin D receptor (VDR) signaling pathway (AID 743222; calls by dose curve). An outline of the steps:
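VDR-bla cells were plated 4 h at 37C/5% CO2, then exposed to compounds in DMSO for 16 h. After LiveBLAzer B/G FRET substrate addition and 2 h at room temperature, beta-lactamase reporter fluorescence was read.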

Experiment [13] shares this target. Briefly: qHTS assay to identify small molecule antagonists of the vitamin D receptor (VDR) signaling pathway (AID 743223; active means well fitted inhibition curve with a large enough effect in the signal ratio in the repeat runs, not every such curve was filed as active; the % refers to the signal ratio; further: potency means the concentration at half of the fitted maximal effect). The procedure, abridged:
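After VDR-bla cells are plated and left 4 h at 37C, DMSO-dissolved compounds and 3 nM (final) calcitriol agonist are added. Incubation continues 16 h at 37C; FRET beta-lactamase substrate then develops 2 h at room temperature.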

The target in experiment [14] is Peroxisome proliferator-activated receptor gamma (Homo sapiens) (UniProt P37231). Briefly: qHTS assay to identify small molecule antagonists of the peroxisome proliferator-activated receptor gamma (PPARg) signaling pathway (AID 743191; calls by dose curve; further: nearly all actives have a fitted effect of over 30% in size; further: potency means the concentration at half of the fitted maximal effect). An outline of the steps:
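GeneBLAzer PPARg UAS-bla HEK293H cells, 5 h post-plating, exposed to compounds 17 h at 37C. LiveBLAzer B/G FRET substrate added for 1 h at room temperature; beta-lactamase reporter read by fluorescence intensity.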

Experiment [15] in a line: qHTS assay for small molecule agonists of the antioxidant response element (ARE) signaling pathway - cell viability counter screen (AID 743203; calls by dose curve; further: nearly all actives have a fitted effect of over 55% in size). The procedure, abridged:
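CellSensor ARE-bla HepG2 cells, 2,000 per well, rested 5 hrs at 37C/5% CO2, then exposed to compound in DMSO for 16 hrs; viability read as CellTiter-Glo luminescence after 30 min at room temperature, in the reporter wells.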

Experiment [16] concerns the target Bile acid receptor (Homo sapiens) (UniProt Q96RI1). Briefly: qHTS assay to identify small molecule agonists of the farnesoid-X-receptor (FXR) signaling pathway (AID 743220; active means well fitted activation curve with a large enough effect in the signal ratio in the repeat runs, not every such curve was filed as active; the % refers to the signal ratio). An outline of the steps:
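Beta-lactamase reporter under UAS control in GeneBLAzer FXR HEK 293T cells (5000/well) measured with LiveBLAzer FRET substrate after 2 h at room temperature. Compound exposure lasted 16 h at 37C.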

Experiment [17] deals with Peroxisome proliferator-activated receptor gamma (Homo sapiens) (UniProt P37231). Briefly: qHTS assay to identify small molecule agonists of the peroxisome proliferator-activated receptor gamma (PPARg) signaling pathway (AID 743094; active means well fitted activation curve with a large enough effect in the signal ratio in the repeat runs, not every such curve was filed as active; the % refers to the signal ratio). The procedure, abridged:
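GeneBLAzer PPARg UAS-bla HEK293H cells carrying a stably integrated beta-lactamase reporter were pre-incubated 5 h at 37C, then exposed to compounds in DMSO for 17 h at 37C; LiveBLAzer B/G FRET substrate was added for 1 h at room temperature and fluorescence read.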

Experiment [18] can be described thus: qHTS assay for small molecule activators of the heat shock response signaling pathway (AID 743210; active means well fitted activation curve with a large enough effect in the signal ratio in the repeat runs, with a control signal flat, not every such curve was filed as active; the % refers to the signal ratio;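 further: HeLa cells with beta-lactamase reporter driven by heat shock elements; series mostly up to about 63 µM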). An outline of the steps: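 Quantitative high-throughput format using an engineered HeLa line in which heat shock response elements drive beta-lactamase; after 5 h with compound, cells received a B/G FRET substrate and fluorescence was read.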
Experiment [19] has as its target Bile acid receptor (Homo sapiens) (UniProt Q96RI1). Briefly: qHTS assay to identify small molecule antagonists of the farnesoid-X-receptor (FXR) signaling pathway (AID 743217; active means well fitted inhibition curve with a large enough effect in the signal ratio in the repeat runs, not every such curve was filed as active; the % refers to the signal ratio). An outline of the steps: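 FXR-UAS-bla HEK 293T cells pre-incubated 5 h at 37 °C, then exposed to compounds with chenodeoxycholic acid (50 uM final) for 16 h at 37 °C. Beta-lactamase reporter read by LiveBLAzer B/G FRET substrate fluorescence after 2 h at room temperature.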

Peroxisome proliferator-activated receptor gamma (Homo sapiens), sequence (P37231 whole entry, looked up): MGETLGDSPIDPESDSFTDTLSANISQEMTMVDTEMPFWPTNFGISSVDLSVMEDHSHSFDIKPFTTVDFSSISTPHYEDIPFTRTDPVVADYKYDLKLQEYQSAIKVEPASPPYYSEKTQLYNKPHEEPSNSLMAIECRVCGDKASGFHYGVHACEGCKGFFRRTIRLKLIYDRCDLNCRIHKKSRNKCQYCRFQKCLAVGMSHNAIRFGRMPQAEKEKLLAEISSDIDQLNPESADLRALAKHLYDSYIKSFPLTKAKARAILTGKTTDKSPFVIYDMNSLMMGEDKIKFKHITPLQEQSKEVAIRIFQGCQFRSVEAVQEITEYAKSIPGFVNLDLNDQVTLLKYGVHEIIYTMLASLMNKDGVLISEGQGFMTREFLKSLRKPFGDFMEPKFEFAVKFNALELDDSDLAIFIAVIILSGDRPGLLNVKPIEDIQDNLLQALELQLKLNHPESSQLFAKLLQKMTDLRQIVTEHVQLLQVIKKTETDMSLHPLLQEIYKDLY
Peroxisome proliferator-activated receptor delta (Homo sapiens), sequence (Q03181 whole entry, looked up): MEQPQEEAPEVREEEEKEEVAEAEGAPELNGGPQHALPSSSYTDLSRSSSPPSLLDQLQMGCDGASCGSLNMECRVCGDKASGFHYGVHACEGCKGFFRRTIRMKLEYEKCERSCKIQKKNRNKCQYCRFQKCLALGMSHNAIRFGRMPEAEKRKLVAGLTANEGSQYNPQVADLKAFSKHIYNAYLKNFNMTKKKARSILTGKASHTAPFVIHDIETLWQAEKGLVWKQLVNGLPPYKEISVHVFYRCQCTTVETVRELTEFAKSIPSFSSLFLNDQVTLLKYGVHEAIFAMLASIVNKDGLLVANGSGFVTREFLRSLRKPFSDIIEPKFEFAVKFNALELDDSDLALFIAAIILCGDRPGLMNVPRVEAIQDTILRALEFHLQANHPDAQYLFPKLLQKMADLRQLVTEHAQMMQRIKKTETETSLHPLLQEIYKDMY
Bile acid receptor (Homo sapiens), sequence (Q96RI1 whole entry, looked up): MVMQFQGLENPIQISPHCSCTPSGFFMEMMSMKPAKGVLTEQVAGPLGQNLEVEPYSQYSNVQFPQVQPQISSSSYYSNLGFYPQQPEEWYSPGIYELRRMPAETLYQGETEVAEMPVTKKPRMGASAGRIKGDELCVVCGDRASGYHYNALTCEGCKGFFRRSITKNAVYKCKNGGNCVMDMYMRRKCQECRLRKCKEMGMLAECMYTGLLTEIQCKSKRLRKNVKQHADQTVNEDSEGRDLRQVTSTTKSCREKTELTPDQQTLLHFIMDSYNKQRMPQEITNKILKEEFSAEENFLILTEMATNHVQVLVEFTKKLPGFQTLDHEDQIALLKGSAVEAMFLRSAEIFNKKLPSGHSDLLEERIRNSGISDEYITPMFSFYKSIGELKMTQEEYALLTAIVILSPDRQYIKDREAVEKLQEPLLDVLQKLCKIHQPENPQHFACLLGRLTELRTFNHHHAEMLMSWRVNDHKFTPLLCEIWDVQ
Vitamin D3 receptor (Homo sapiens), sequence (P11473 whole entry, looked up): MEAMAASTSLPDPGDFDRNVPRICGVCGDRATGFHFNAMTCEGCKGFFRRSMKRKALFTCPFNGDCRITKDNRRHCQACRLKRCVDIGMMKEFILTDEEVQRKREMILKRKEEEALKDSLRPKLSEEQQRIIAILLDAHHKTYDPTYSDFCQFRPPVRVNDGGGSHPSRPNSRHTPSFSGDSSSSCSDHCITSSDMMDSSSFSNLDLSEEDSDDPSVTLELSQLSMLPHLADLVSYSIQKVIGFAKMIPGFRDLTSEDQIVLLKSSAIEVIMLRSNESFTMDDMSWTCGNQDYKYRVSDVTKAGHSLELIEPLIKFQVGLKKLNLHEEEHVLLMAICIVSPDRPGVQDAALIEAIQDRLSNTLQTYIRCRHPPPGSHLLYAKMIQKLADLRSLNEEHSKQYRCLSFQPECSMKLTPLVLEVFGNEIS

With `CCC(C)(C)c1ccc(O)c(C(C)(C)CC)c1`, the Potency in experiment [1] was 42.8 µM (active) and 27.3 µM (active); in experiment [3], 24.3 µM (active) and 21.9 µM (active); in experiment [5], 17.2 µM (active) and 17.4 µM (active); in experiment [6] it was 19.3 µM (active) and 19.5 µM (active); in experiment [8], 17.2 µM (active) and 38.9 µM (active); in experiment [10], “inactive and 24.5 µM (active)”. Moreover, the Potency in experiment [11] was 19.5 µM (active); in experiment [13], 12.2 µM (active) and 17.4 µM (active). Besides, the Potency entry in [2], in [4] and in experiment [9] was “inactive” in each case. The outcome in [7] and in experiment [12] was inactive.
`CN1C[C@H](C(=O)N[C@]2(C)O[C@@]3(O)[C@@H]4CCCN4C(=O)[C@H](Cc4ccccc4)N3C2=O)C=C2c3cccc4[nH]cc(c34)C[C@H]21`: the Potency entry in experiment [1], in [3], in experiment [15], in experiment [5], in experiment [6] and in [8] was “inactive” throughout. The Potency entry in experiment [10] and in experiment [11] was “inactive” each time. Also, the Potency was 21.8 µM (active) and inactive in experiment [2]; 43.8 µM (active) and inactive in [14]. Moreover, the call in [16] was inactive.
With `C[N+](C)(C)CC1CO1` (centres undefined), the Potency result in experiment [1], in experiment [2], in experiment [17], in experiment [14], in [3] and in experiment [4] was “inactive” in each case. Besides, the Potency entry in experiment [15], in experiment [5], in experiment [8], in experiment [9], in experiment [10] and in [11] was “inactive” in each case. Further, in experiment [7], the call was inactive.
Take `CCCCCCCCCCCCCCCl`: the Potency result in [1], in experiment [2], in experiment [3], in experiment [4], in experiment [15] and in experiment [5] was “inactive” throughout. Further, the Potency entry in experiment [18], in experiment [8], in experiment [9] and in experiment [10] was “inactive” each time. Also, the outcome in experiment [7] and in experiment [12] was inactive.
`Cc1nnc(-c2ccccc2)c(=O)n1N`: the Potency result in [1], in experiment [2], in experiment [17], in experiment [3], in [4] and in experiment [15] was “inactive” throughout. The Potency entry in [5], in [18], in [6], in experiment [8], in [9] and in experiment [19] was “inactive” each time. For the same compound, the Potency result in experiment [10] and in [11] was “inactive” throughout. The outcome in experiment [7] and in [12] was inactive.
`CCC1(CC)C(=O)NC(=O)NC1=O`: the Potency entry in experiment [1], in experiment [2], in experiment [17], in [14], in [3] and in experiment [15] was “inactive” throughout. The Potency entry in experiment [18], in experiment [6], in [8], in experiment [9], in experiment [10] and in experiment [11] was “inactive” each time. Also, the call in [7] was inactive.
As for `COc1ccc2c(c1OC)C(=O)O[C@H]2[C@@H]1c2cc3c(cc2CCN1C)OCO3`, the Potency entry in [1], in experiment [2], in experiment [17], in experiment [14], in experiment [3] and in experiment [4] was “inactive” in each case. For the same compound, the Potency entry in [5], in [18], in experiment [6], in [8], in experiment [9] and in experiment [10] was “inactive” each time. For the same compound, in [11], the Potency result is “inactive”. Besides, the compound was classed as inactive in [7].
Turning to `CN1CC[C@]23c4c5ccc(O)c4O[C@H]2[C@@H](O)CC[C@H]3[C@H]1C5`, the Potency result in experiment [1], in experiment [2], in [17], in experiment [3], in [15] and in experiment [5] was “inactive” in each case. Moreover, the Potency entry in experiment [6], in experiment [8], in [10], in [11] and in experiment [13] was “inactive” throughout. Also, the compound was classed as inactive in experiment [12].
